Measured values from PubChem BioAssay AID1508622 (National Center for Advancing Translational Sciences (NCATS), 2021).
Active and inactive are the calls of the source. Where a call stands in place of a potency, no number is given. Calls come from the whole dose curve; as a rule, active = well fitted activation curve with a large enough effect; inconclusive = small, poorly fitted or top-dose-only effect; inactive = no such curve, though single readings can be large or run the other way.

Assay: Confirmatory qHTS for Identification of Small Molecule Activators of Huntingtin-Antisense Promoter Activity
Outline: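 Activity normalized between vehicle control (0%) and zero RLU (-100%) from firefly luminescence (Dual-Glo). Compounds, up to 57.5 uM final, incubated 24 h at 37C on HEK293 reporter cells plated 24 h earlier.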
Potency is the fitted concentration of half-maximal effect.

Row | Structure (SMILES) | Potency
1 | CCN(Cc1ccccc1)S(=O)(=O)c1ccc(N2CCCCS2(=O)=O)cc1 | inactive
2 | CCC(=O)N1CCCc2cc(S(=O)(=O)N3CCC(C(=O)Nc4ccccc4CC)CC3)ccc21 | inactive
3 | CCOc1cc(C(=O)Nc2ccc3oc(-c4ccc(CC)cc4)nc3c2)cc(OCC)c1OCC | inactive
4 | O=C(NCC1CCN(Cc2ccccc2F)CC1)Nc1ccc(F)c(Cl)c1 | inactive
5 | CCOc1ccc(NC(=O)CN(c2ccc(Cl)cc2C)S(=O)(=O)c2ccccc2)cc1 | inactive
6 | COc1ccc(OC(C)C(=O)NCc2nc(-c3ccc(Cl)cc3)no2)cc1 (stereo not drawn) | inactive
7 | Cc1ccc(CCNC(=O)c2cc3c(s2)-c2ccccc2OC3)cc1 | inactive
8 | Cc1ccccc1OCC(=O)NCC(c1ccc(Cl)cc1)N1CCOCC1 (stereo not drawn) | inactive
9 | O=C(NCC(c1ccc2c(c1)OCO2)N1CCN(c2ccccc2)CC1)c1ccc(F)c(F)c1 (stereo not drawn) | inactive
10 | Cc1cccc(Nc2nc(Nc3cccc(C)c3)nc(N3CCOCC3)n2)c1 | inactive
11 | Cc1ccccc1NC(=O)c1sc2nc3c(cc2c1N)CN(Cc1ccccc1)CC3 | inactive
12 | Cc1cc(NC(=O)c2cc(-c3ccc(F)cc3)on2)nn1Cc1ccc(Cl)cc1 | inactive
13 | COc1ccc(-n2c(=O)[nH]c3cc(C(=O)NCCc4ccc(Cl)cc4)ccc3c2=O)cc1OC | inactive
14 | COc1ccccc1NC(=O)CN1C(=O)C(C)(C)c2ccccc21 | inactive
15 | CCOc1ccc(CNC(=O)c2ccc(Sc3ccc(Cl)cc3)c(NC(C)=O)c2)cc1OC | inactive
16 | Cc1cccc(N2CCN(C(=O)c3ccc(NC(=O)c4nsc5ccccc45)cc3)CC2C)c1 (stereo not drawn) | 0.338 µM (active)
17 | CCCCc1nc2cc(C=CC(=O)NO)ccc2n1CCN(CC)CC | 8.49 µM (active)
18 | O=C(CN1CCCN(S(=O)(=O)c2ccc(Br)cc2)CC1)Nc1cccc(C(F)(F)F)c1 | inactive
19 | CC(=O)Nc1cccc(NC(=O)Cc2csc(COc3cccc(C)c3)n2)c1 | inactive
20 | Cc1ccc(CNC(=O)Nc2cc(C(=O)NCc3ccc(C(C)C)cc3)ccc2N2CCCC2)cc1 | inactive
21 | CCOC(=O)c1cc2c(=O)n3ccccc3nc2n(Cc2ccco2)c1=NC(=O)c1cc(C)cc(C)c1 | inactive
22 | COc1ccccc1N1CCN(C(CNC(=O)C(=O)NCCc2ccccc2)c2cccnc2)CC1 (stereo not drawn) | inactive

Row | Structure (SMILES) | Potency
23 | O=C(Cn1c(=O)oc2cc(S(=O)(=O)N3CCCCC3)ccc21)NCc1ccc(Cl)cc1 | inactive
24 | COc1ccc(-c2nc3sc(CCNS(=O)(=O)c4ccc(F)c(C)c4)c(C)n3n2)cc1 | inactive
25 | CCCCN(C)S(=O)(=O)c1cc(-c2cc(C)no2)ccc1C | inactive
26 | Cc1ccc(C)c(N2CCN(C(=O)c3nn(C)c4c3CS(=O)(=O)c3ccccc3-4)CC2)c1 | inactive
27 | CCOC(=O)c1oc2c(c1C)-c1nn(Cc3ccc(Cl)cc3)cc1CC2 | inactive
28 | COc1ccccc1N=c1scc(-c2ccc(S(=O)(=O)N3CCCC3)cc2)n1C | inactive
29 | COc1ccc2oc(=O)c(C(=O)NCCc3c(C)[nH]c4ccc(C)cc34)cc2c1 | inactive
30 | COc1ccc(-c2nc(CSCC(=O)NCCc3ccc(OC)c(OC)c3)c(C)o2)cc1 | inactive
31 | CC(C)OCc1cc(CN2CCN(c3ccccc3)CC2)c(O)c2ncccc12 | inactive
32 | CCc1ccc(NC(=O)c2ccc3oc(=O)n(Cc4ccccc4)c3c2)cc1 | inactive
33 | CC(C)Oc1ccc(CNC(=O)C2CCN(C(=O)N3CCOc4ccc(Cl)cc43)CC2)cc1 | inactive
34 | CC(=O)c1ccc(NS(=O)(=O)c2ccc3[nH]c(=O)[nH]c3c2)cc1 | 7.57 µM (active)
35 | OCCCn1c(-c2ccc(F)cc2)csc1=Nc1ccc(F)cc1 | inactive
36 | CN(C)Cc1ccc(-c2nc3cccc4c3n2CCNC4=O)cc1 | 30.1 µM (active)
37 | CCOc1cccc(NC(=O)c2ccc(F)c(S(=O)(=O)N(CC)c3cccc(C)c3)c2)c1 | inactive
38 | COc1cc(NC(=O)c2cnc3c(-c4ccc(F)cc4)c(C)nn3c2C)cc(OC)c1 | inactive
39 | CCOc1ccc(C2=C(C(=O)CC)Sc3nncn3N2C(=O)CC)cc1 | inactive
40 | CCn1cc(C(=O)N2CCN(c3ccc(C)cc3)C(C)C2)c(=O)c2cc(S(=O)(=O)N3CCCC3)ccc21 (stereo not drawn) | inactive
41 | CCNc1nc2c(c(=O)n(C)c(=O)n2C)n1Cc1ccc(F)cc1 | inactive
42 | Cc1ccccc1C(=O)Nc1sc2c(c1C(=O)O)CCC(C(C)(C)C)C2 (stereo not drawn) | inactive
43 | Cc1ccc(Cl)cc1N1CCN(C(=O)c2ccc3c(c2)N(Cc2ccc(F)cc2)CCS3)CC1 | inactive
